PubChem BioAssay (NCATS)
Results filed as inconclusive are left out. The source made the active and inactive calls. Unless noted, calls come from the whole dose curve; as a rule, active = well fitted curve in the direction sought with a large enough effect; inconclusive = small, poorly fitted or top-dose-only effect, or another doubt; inactive = no such curve, though single readings can be large; an effect the other way counts as inactive or inconclusive.

What was measured:
[1] = molecular target: Aldehyde dehydrogenase, mitochondrial (Homo sapiens) (UniProt P05091); assay: qHTS for Inhibitors of the Aldehyde Dehydrogenase Family (ALDH2) Confirmatory screens (AID 2061303; active = well fitted inhibition curve with a large enough effect; title and protocol of this record describe different tests; note: nearly all actives have a fitted effect of over 45% in size; note: potency is the fitted concentration of half-maximal effect)
[2] = qHTS for Inhibitors of the Aldehyde Dehydrogenase Family (ALDH1A2, ALDH1A3, ALDH2, ALDH3A1) (AID 2061307); note: nearly all actives have a fitted effect of over 50% in size; for Potency: test system not described further here; potency is the fitted concentration of half-maximal effect
[3] = molecular target: Aldehyde dehydrogenase, mitochondrial (Homo sapiens) (UniProt P05091); assay: qHTS for Inhibitors of the Aldehyde Dehydrogenase Family (ALDH2) Primary screen (AID 2061308); note: nearly all actives have a fitted effect of over 55% in size; note: potency is the fitted concentration of half-maximal effect
[4] = molecular target: Retinaldehyde dehydrogenase 3 (Homo sapiens) (UniProt P47895); assay: qHTS for Inhibitors of the Aldehyde Dehydrogenase Family (ALDH1A3) Confirmatory screens (AID 2061311); note: nearly all actives have a fitted effect of over 60% in size; note: potency is the fitted concentration of half-maximal effect
[5] = molecular target: Retinal dehydrogenase 2 (Homo sapiens) (UniProt O94788); assay: qHTS for Inhibitors of the Aldehyde Dehydrogenase Family (ALDH1A2) Confirmation screens (AID 2061314); note: nearly all actives have a fitted effect of over 65% in size; note: potency is the fitted concentration of half-maximal effect
[6] = molecular target: Retinaldehyde dehydrogenase 3 (Homo sapiens) (UniProt P47895); assay: qHTS for Inhibitors of the Aldehyde Dehydrogenase Family (ALDH1A3) Primary screen (AID 2061315);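 note: plate controls were DMSO vehicle for no effect and reference inhibitor for full effect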
[7] = molecular target: Aldehyde dehydrogenase 1A1 (Homo sapiens) (UniProt P00352); assay: qHTS for Inhibitors of the Aldehyde Dehydrogenase Family (ALDH1A1) Confirmatory screens (AID 2061316); note: nearly all actives have a fitted effect of over 65% in size; note: potency is the fitted concentration of half-maximal effect
[8] = BET inhibitor-based combinations targeting novel dependencies in MECOM-rearranged (r) AML: SET-2 cell line (AID 2202231); conditions: SET-2 AML cells viability, CellTiter-Glo luminescence, 48 h; viability: stronger effect = lower value, series mostly up to about 46 µM;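 note: plate controls were DMSO treated cells for no effect and wells without cells for full effect; nearly all actives have a fitted effect of over 35% in size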
How it was run: (§1)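 Viability of cells (500 per well) is scored by luminescent CellTiter-Glo at 48 hr post-dosing. Eleven-point titrations are normalized to DMSO and empty controls and reduced to AUC values.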

[9] = BET inhibitor-based combinations targeting novel dependencies in MECOM-rearranged (r) AML: OCI-AML3 cell line (AID 2202232); conditions: Potency: OCI-AML3 viability;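 note: series mostly up to about 46 µM; plate controls were DMSO vehicle wells for no effect and wells without cells for full effect; nearly all actives have a fitted effect of over 35% in size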
How it was run: as §1

[10] = BET inhibitor-based combinations targeting novel dependencies in MECOM-rearranged (r) AML: UCSD-AML1 cell line (AID 2202235);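 note: series mostly up to about 46 µM; plate controls were DMSO vehicle wells for no effect and blank wells for full effect; nearly all actives have a fitted effect of over 40% in size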
How it was run: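 Using pin-tool transfer, drugs were added in 11 doses to cells (500/well), incubated 48 hr, and assessed with CellTiter-Glo. Z-AUC is a mean-centring transformation applied separately to each screened line.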

[11] = BET inhibitor-based combinations targeting novel dependencies in MECOM-rearranged (r) AML: AML-191 cell line (AID 2202236;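 note: plate controls were vehicle wells for no effect and wells without cells for full effect; nearly all actives have a fitted effect of over 35% in size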)
How it was run: as §1

[12] = BET inhibitor-based combinations targeting novel dependencies in MECOM-rearranged (r) AML: AML-194 cell line (AID 2202237;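 note: plate controls were vehicle wells for no effect and wells without cells for full effect; nearly all actives have a fitted effect of over 40% in size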)
How it was run: as §1

CC(=O)NCCC(=O)N[C@@H](CCC(N)=O)C(=O)N[C@@H](CO)C(=O)N[C@@H](CCC(N)=O)C(=O)N[C@@H](CCC(N)=O)C(=O)N[C@H](C(=O)N[C@@H](Cc1ccccc1)C(=O)N[C@]1(C)CCCCCCC=CCCC[C@@](C)(C(=O)N[C@@H](CCC(N)=O)C(=O)N[C@@H](CC(N)=O)C(N)=O)NC(=O)[C@H](CC(C)C)NC(=O)[C@H](CC(C)C)NC(=O)[C@@H](CCCNC(=N)N)NC(=O)[C@H](Cc2c[nH]c3ccccc23)NC(=O)[C@H](CC(C)C)NC(=O)[C@H](CC(N)=O)NC1=O)[C@H](C)O
inactive: Potency [1] | Potency [2] | Potency [3] | Potency [4] | Potency [5] | Potency [6] | Potency [7] | viability [8] 109% | Potency [9] | Potency [10] | Potency [11] | Potency [12]

Cc1cc(NC(=O)c2ccc([S+](=O)([O-])NCc3ccc(Cl)c(Cl)c3)cc2)no1
inactive: Potency [1] | Potency [2] | Potency [3] | Potency [4] | Potency [5] | Potency [6] | Potency [7]

Fc1ccc(CSc2nc3ncc(Br)cc3[nH]2)cc1
inactive: Potency [1] | Potency [2] | Potency [3] | Potency [4] | Potency [5] | Potency [6] | Potency [7]

Cc1ccc(Cl)cc1NS(=O)(=O)c1cc2c(cc1F)NC(=O)CC2
active: Potency [1] 12.6 µM | Potency [2] 28.2 µM | Potency [4] 12.6 µM
inactive: Potency [3] | Potency [6]

N#Cc1c(-c2ccc(F)cc2)no[n+]1[O-]
inactive: Potency [1] | Potency [3] | Potency [4] | Potency [6]
active: Potency [2] 12.7 µM

O=C1CCCC2=C1C(c1[nH]ncc1Cl)NC(=S)N2 (centres undefined)
inactive: Potency [1] | Potency [2] | Potency [3] | Potency [4] | Potency [6]

Cc1ccc(Nc2nc(C#N)nc(NC3CCCC3)n2)cc1
inactive: Potency [1] | Potency [2] | Potency [3] | Potency [4] | Potency [6]

O=C1Cc2cc(S(=O)(=O)N3CCN(c4ccc(C(F)(F)F)cc4)CC3)ccc2N1
inactive: Potency [1] | Potency [2] | Potency [3] | Potency [4] | Potency [6] | Potency [7]

N#Cc1c(C(=O)c2cccs2)no[n+]1[O-]
active: Potency [1] 3.98 µM | Potency [2] 2.24 µM | Potency [3] 282 nM | Potency [4] 1.59 µM | Potency [5] 3.16 µM | Potency [7] 225 nM

Cc1ccc(C)c(SC2=NS(=O)(=O)c3ccccc32)c1
inactive: Potency [1] | Potency [2] | Potency [3] | Potency [4] | Potency [6] | Potency [7]

COc1ccc(C2Nc3ccccc3C(=O)N2Cc2ccccc2C(F)(F)F)cc1COc1ccc(NC(C)=O)cc1 (centres undefined)
active: Potency [1] 0.316 µM | Potency [2] 2.25 µM | Potency [4] 15.9 µM
inactive: Potency [3] | Potency [6]

CCOc1cc(CNc2ccc(O)cc2)ccc1OCc1ccc(Cl)cc1
active: Potency [1] 10.1 µM | Potency [2] 11.3 µM | Potency [3] 3160 nM | Potency [4] 1.01 µM | Potency [5] 0.504 µM | Potency [7] 6340 nM

COc1ccc(C2=Nn3c(nnc3-c3ccccc3C)SC2)cc1
inactive: Potency [1] | Potency [2] | Potency [3] | Potency [4] | Potency [6]

O=C1Nc2ccccc2/C1=C\c1cc(F)c(O)c(F)c1
inactive: Potency [1] | Potency [2]
active: Potency [3] 1120 nM | Potency [4] 3.16 µM | Potency [5] 5.62 µM | Potency [7] 8960 nM

O=[N+]([O-])c1ccc(CNc2ccc([S+](=O)([O-])Nc3nccs3)cc2)c(O)c1
inactive: Potency [1] | Potency [2] | Potency [3] | Potency [4] | Potency [6]

O=C(O)c1ccc(O)c2ncc(N3CCCN(C4CCCC4)CC3)cc12
active: Potency [4] 14.2 µM
inactive: Potency [1] | Potency [2] | Potency [3] | Potency [5] | Potency [7]

CN1CCc2sc(NC(=O)Cc3ccccc3)c(C(=O)Nc3ccc(Cl)cc3)c2C1
inactive: Potency [1] | Potency [2] | Potency [3] | Potency [4] | Potency [6]

NC(=O)C1CCN(c2ncc(-c3ccc4c(c3)OCCO4)s2)CC1
active: Potency [1] 0.896 µM | Potency [2] 7.12 µM | Potency [4] 7.98 µM | Potency [5] 8.96 µM | Potency [7] 712 nM
inactive: Potency [3]

O=[N+]([O-])c1ccc(S(=O)(=O)c2ccc(Cl)cc2)nc1
active: Potency [1] 0.504 µM | Potency [2] 2.82 µM | Potency [3] 251 nM | Potency [4] 28.2 µM | Potency [5] 3.16 µM | Potency [7] 283 nM

COc1ccc(C2Nc3ccccc3C(=O)N2Cc2ccccc2)cc1COc1ccc(NC(=O)c2ccccc2)cc1 (centres undefined)
active: Potency [2] 1.59 µM
inactive: Potency [1] | Potency [3] | Potency [4] | Potency [6]

COc1cccc(C2c3c(ncn(-c4ccccc4C#N)c3=N)Oc3ccc4ccccc4c32)c1 (centres undefined)
active: Potency [4] 25.2 µM
inactive: Potency [1] | Potency [2] | Potency [3] | Potency [6]
